A selection: hits, their analogues and other compounds. The true share with any hit is near 3.6%.
BoNT-A LC inh2 – blocks Botulinum neurotoxin A light chain protease; multiplex microsphere protease substrate cleavage, flow cytometry; inhibition, % at 10 µM; actives 0.17% (n = 360,000); AID 588499
Bead autofluor – flagged as autofluorescent in microsphere protease counterscreen; compound autofluorescence counterscreen, microsphere flow cytometry; active compounds read high; fluorescence intensity (no concentration beside the values); actives 3.1% (n = 360,000); in the data active = fluorescence intensity above about 16000; inconclusive = no clear call, values can overlap the other calls
BoNT F protease – BoNT F light chain protease inhibition; Multiplex microsphere protease cleavage assay, flow cytometry; inhibition, % at 10 µM; actives 0.22% (n = 360,000); AID 588497; in the data active = inhibition above about 35%, passing the limit was not always enough; inconclusive = no clear call, values can overlap the other calls
Anthrax LF prot – blocks Bacillus anthracis lethal factor protease; P15917; multiplex microsphere protease cleavage assay, LF; inhibition, % at 10 µM; actives 0.12% (n = 360,000); AID 588501
Target sequence (P15917 whole entry, looked up): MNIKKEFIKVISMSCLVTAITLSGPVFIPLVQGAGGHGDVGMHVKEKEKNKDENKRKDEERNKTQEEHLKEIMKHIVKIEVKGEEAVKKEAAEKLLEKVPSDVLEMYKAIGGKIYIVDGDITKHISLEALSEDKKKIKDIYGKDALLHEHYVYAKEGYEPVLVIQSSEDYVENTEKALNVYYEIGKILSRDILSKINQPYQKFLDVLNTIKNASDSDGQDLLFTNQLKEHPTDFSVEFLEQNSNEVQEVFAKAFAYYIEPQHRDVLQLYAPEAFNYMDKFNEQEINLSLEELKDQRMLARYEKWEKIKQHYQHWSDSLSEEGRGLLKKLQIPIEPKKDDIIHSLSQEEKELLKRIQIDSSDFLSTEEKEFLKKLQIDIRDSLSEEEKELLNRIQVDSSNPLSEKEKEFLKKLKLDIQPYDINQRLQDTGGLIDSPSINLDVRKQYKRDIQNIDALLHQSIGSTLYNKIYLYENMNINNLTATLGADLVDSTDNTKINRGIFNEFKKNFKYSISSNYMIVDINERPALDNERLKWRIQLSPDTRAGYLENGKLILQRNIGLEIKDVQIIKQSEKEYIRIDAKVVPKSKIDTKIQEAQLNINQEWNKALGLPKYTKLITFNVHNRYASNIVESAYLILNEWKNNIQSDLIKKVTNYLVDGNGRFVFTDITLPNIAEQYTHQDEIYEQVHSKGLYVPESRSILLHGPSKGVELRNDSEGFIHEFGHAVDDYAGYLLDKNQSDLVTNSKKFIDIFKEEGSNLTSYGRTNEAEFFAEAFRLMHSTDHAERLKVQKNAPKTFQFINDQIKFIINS
MazEF act – activators of E. coli MazEF toxin-antitoxin RNase; activation, % at 20 µM; FAM/BHQ RNA-DNA oligo cleavage fluorescence, 5 h; actives 0.32% (n = 350,000); in the data active = activation above about 50%
A number is an active result; 0 = inactive; ? = inconclusive; - = no result shown. Cut-off read from the data, not from the text of the source, unless noted: active = inhibition above about 30%; inconclusive = no clear call, values can overlap the other calls; inactive = below that.

SMILES	BoNT-A LC inh2	Bead autofluor	BoNT F protease	Anthrax LF prot	MazEF act
Cc1ccccc1OCC(=O)N(Cc1ccc(N(C)C)cc1)C1CCS(=O)(=O)C1 (centres undefined)	0	23914	0	0	0
C/C(=N\NC(=O)Cc1csc(N2CCOCC2)n1)c1ccccc1	?	21300	0	0	0
Cc1cc(C(F)(F)F)c(C#N)c(SCC(=O)Nc2nc3ccccc3s2)n1	0	0	0	0	0
CCSc1nnc(NC(=O)C(C)(C(F)(F)F)C(F)(F)F)s1	0	16389	0	0	0
COC(=O)c1c(NC(=O)Cc2cccs2)sc(C)c1C	0	21860	0	0	0
O=C(CSc1nnc(-c2ccncc2)n1C1CCCCC1)Nc1cccc(O)c1	0	16523	0	0	0
Cc1ccc(N2C(=O)CSC2c2cccnc2)c(Cl)c1 (centres undefined)	0	0	?	0	0
CC(C)CC(C(=O)NCC1CCCO1)N(C(=O)Cn1nnc(-c2ccc(F)cc2)n1)c1ccccc1F (centres undefined)	0	21995	0	0	0
Cc1ccc(NC(=O)CSc2nnc(CNC(=O)c3ccco3)n2C)cc1	0	0	0	0	0
CCOC(=O)N1CCN(C(=O)c2ccc(C)c(S(=O)(=O)Nc3cccc(C)c3C)c2)CC1	?	0	0	0	0
CCC(C)NC(=O)c1c(C)cc(=O)oc1C (centres undefined)	0	20515	0	0	0
CCCNC(=O)COc1ccc(S(=O)(=O)Nc2ccc(C)cc2)cc1	0	22233	0	0	0
Cc1cc(C)c(S(=O)(=O)c2c(C)cccc2C)c(OCC(C)C)n1	0	23555	0	0	0
CC1=NN(c2ccccc2)C(c2ccco2)C1 (centres undefined)	0	0	0	0	0
COc1ccc(CCNC(=O)CSCc2n[nH]c(=O)[nH]2)cc1OC	?	20702	0	0	0
CC(C)Cc1nnc(NC(=O)c2ccc(-n3cncn3)c([N+](=O)[O-])c2)s1	0	0	0	0	0
CCOc1cc(N2CCOCC2)c(OCC)cc1NC(=O)COC(=O)CCn1c(C)csc1=O	0	0	0	0	0
CCOc1ccc(NC(=O)Nc2ccon2)cc1	0	0	0	0	0
CCOc1cc(NC(=O)C2CCCO2)c(OCC)cc1NC(C)=O (centres undefined)	0	17626	0	0	0
Cc1noc(C)c1C(=O)N1CCCc2ccccc21	0	0	0	0	0
Cc1cc(=O)[nH]c(N2CCc3ccccc3C2)n1	0	25748	0	0	0
CN(Cc1ccccc1)S(=O)(=O)c1cccc2cccnc12	0	24517	0	0	0
Cn1c(SCC(=O)N2CCc3ccccc3C2)nnc1-c1ccncc1	0	0	0	0	0
COc1ccc(C2C3=C(N=C4SCC(=O)N42)c2ccccc2CC3)cc1OC (centres undefined)	0	24021	0	0	0
CCOC(=O)N1CCN(S(=O)(=O)c2ccc3c(c2)oc(=O)n3C)CC1	0	0	0	0	0
SMILES	BoNT-A LC inh2	Bead autofluor	BoNT F protease	Anthrax LF prot	MazEF act
S=c1c2c(nc3nc[nH]n13)CCC2	?	0	?	0	0
O=C(CSc1nc2ccccc2c(=O)n1CCC(=O)N1CCCCC1)NCc1ccccc1	?	23326	0	0	0
CN(C)S(=O)(=O)N(CC(=O)N(Cc1ccccc1)Cc1ccccc1)c1ccccc1	0	22498	0	0	0
COc1cccc(OCCN2CCN(c3ncnc4c3cnn4-c3ccccc3)CC2)c1	0	16922	0	0	0
CC1CC(=O)c2cnc(N)nc2C1 (centres undefined)	0	22837	0	0	0
CC(C)(C)OC(=O)C[C@@H]1C/C=C\C[C@H](CC(=O)N(CCO)Cc2ccccc2)C(=O)NCCOC1=O	0	0	0	0	0
Cc1nnc(SCC(=O)c2c(N)n(C3CC3)c(=O)[nH]c2=O)n1-c1ccccc1	0	0	0	0	0
COc1ccc(NC(=O)CN2CCCCCC2)cc1OC	0	0	0	0	0
CC(NC(=O)Cc1ccc(S(=O)(=O)N2CCOCC2)s1)c1ccc(Br)cc1 (centres undefined)	0	0	0	0	0
Cc1ccc(C)c(OCCC(=O)N2CCN(S(=O)(=O)c3ccc([N+](=O)[O-])cc3)CC2)c1	0	0	0	0	0
CC(=O)c1cccc(NS(=O)(=O)c2ccc3c(c2)oc(=O)n3C)c1	0	0	0	0	0
O=C(CCN1C(=O)c2ccccc2C1=O)NCCC1=CCCCC1	0	20662	0	0	0
O=C(CSc1nc2sc3c(c2c(=O)n1-c1ccccc1)CCCC3)NCc1ccco1	0	0	0	0	0
CCOCCCNC(=O)c1cn(CC)c2ccc(S(=O)(=O)N(C)C3CCCCC3)cc2c1=O	0	0	0	0	0
CCSc1nnc(NC(=O)C(C(F)(F)F)C(F)(F)F)s1	0	23475	0	0	0
Cc1ccc(-c2csc3ncnc(SCC(=O)Nc4nnc(C)s4)c23)cc1	?	21425	0	0	0
O=C(O)C1CC=CCC1C(=O)Nc1ccc2c(c1)CCC2 (centres undefined)	0	0	0	0	0
CCCCOC(=O)Cn1c2ccc(OC)cc2c2nc3ccccc3nc21	0	0	0	0	215
COc1ccccc1-[n+]1c(C)cc(/C=C2\Sc3ccccc3N2C)cc1C	87.7	0	0	40.1	0
O=C(Nc1ccc(-n2nncc2-c2ccco2)cc1)c1cccc(F)c1	0	0	0	0	0
Nc1c(S(=O)(=O)c2cc(Cl)ccc2Cl)c2nc3ccccc3nc2n1CCN1CCOCC1	?	24321	0	0	0
CCc1cnc(Nc2nc(C(N)Cc3ccc(F)cc3)cs2)nc1 (centres undefined)	0	0	0	0	-
Cc1nc(-n2[nH]c3c(c2=O)CCCC3)[nH]c(=O)c1Cc1ccccc1	0	0	0	0	62.8
CCCC(=O)Nc1nnc(Cc2ccccc2)s1	0	24700	0	0	0
COCCn1c(SCC#N)nnc1-c1ccccc1O	0	20776	0	0	0
SMILES	BoNT-A LC inh2	Bead autofluor	BoNT F protease	Anthrax LF prot	MazEF act
O=C(Nc1cccc(C(F)(F)F)c1)N1CCC(c2nc(-c3ccc(F)cc3)no2)CC1	0	20249	0	0	0
CC12CCC(=O)C=C1CCC1C2C(O)CC2(C)C1CCC2(O)C(=O)CO (centres undefined)	0	0	0	0	0
Cc1ccc(OC(C)C(=O)Nc2ccc(S(=O)(=O)Nc3cc(C)on3)cc2)cc1 (centres undefined)	?	21520	0	0	0
CCOC(=O)N1CCN(C(=O)Cn2c(=O)sc3ccccc32)CC1	0	0	0	0	0
COc1cc(C(=O)NC(=S)Nc2ccc(Cl)c(C(=O)O)c2)cc(OC)c1OC	0	0	0	0	0
O=C(Nc1ncccn1)c1ccc([N+](=O)[O-])o1	0	0	0	0	91
COc1ccc(Cc2nnc(SCC(=O)NCCc3ccccc3)o2)cc1	?	21339	0	0	0
CCOC(=O)c1cc2c(n(-c3ccccc3)c1=O)CC(C)(C)CC2=O	0	25220	0	0	0
CC1(C(=O)NS(=O)(=O)c2ccc3ccccc3c2)CCN1C(=O)CC1CCCCC1 (centres undefined)	0	0	0	0	-
NS(=O)(=O)c1ccc(CCNC(=S)NC(=O)c2ccccc2Br)cc1	0	0	0	0	0
COCCn1c(-c2ccc(OC)cc2)c(-c2ccc(OC)cc2)oc1=O	0	0	0	0	0
COc1ccccc1N(CC(=O)N1CCN(Cc2ccccc2)CC1)S(=O)(=O)c1ccccc1	0	0	0	0	0
COc1ccc(NC(=O)N2CCC(c3nc(-c4cccs4)no3)CC2)cc1	0	0	0	0	0
CC(=O)c1c(C)[nH]c(C(=O)COc2cc(C)cc(C)c2)c1C	0	21911	0	0	0
COc1ccc(/C(C)=N/NC(=O)CNC(=O)Cc2ccccc2)c(OC)c1	0	0	38.5	0	0
